High-throughput results (PubChem BioAssay)
Sampled rows, rich in hits. Any-hit rate of the full collection: about 17%.
TGFb SMAD3 inh = blocks TGF-b signaling. HepG2 CAGA-GFP TGF-b/SMAD3 reporter, GFP fluorescence, 18 h; TGF-beta stimulated, 500 pg/mL final. Potency, µM (series often up to 46.1 µM), for the others: at the highest dose activity, negative = inhibition, most hits filed as inhibitors. 410,000 compounds, 1.2% hits; note: % is set by controls: 0 for no effect and ±100 for the full control effect; nearly all actives have a fitted effect of over 65% in size
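Per well, imaged GFP fluorescence of HEPG2 CAGA-GFP cells gives the signal; cells get compound, then TGF-beta (500 pg/mL final), 18 h at 37 degrees C; %Activity versus -TGF-beta and +DMSO controls.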
ATXN2 expr inh = inhibitors of ATXN2 expression | Potency, µM (highest dose often 57 µM), for inactives: at the top dose activity change, negative = inhibition, most hits filed as inhibitors | HEK-293 ATXN2-luciferase reporter, luminescence, 24 h | 360,000 compounds, 0.72% hits; note: % is set by controls: 0 for no effect and ±100 for the full control effect; nearly all actives have a fitted effect of over 55% in size
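qHTS (up to 57 uM final) was run with 24 h compound exposure of reporter cells at 37 °C. Each well was multiplexed: SteadyGlo luminescence measured ATXN2-luciferase expression after a fluorogenic Gly-Phe-AFC viability readout (25 uM final).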
S2 tox = reduces viability in counter-screen for ATXN expression inhibitors | AID 651635 | Potency, µM (series often up to 56.7 µM), usual class: cytotoxic | S2 cells (HEK-293 line with an ATXN2-luciferase reporter) viability, CellTiter-Fluor protease fluorescence, 24 h | 400,000 compounds, 0.49% hits; note: nearly all actives have a fitted effect of over 40% in size
HepG2 tox = counter-screen for TGF-b inhibitors: cytotoxicity in HepG2 cells; HepG2 CAGA-GFP viability, ATP luminescence, 18 h; Potency, µM (top dose mostly 46.1 µM), for the others: top-dose activity change, negative = cytotoxicity, usual class: cytotoxic; 410,000 compounds, 0.76% hits
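HepG2 CAGA-GFP cells (1000/well, DMEM with 1% FBS) received compound, then TGF-beta at 500 pg/mL final, and were incubated 18 hours at 37 degrees C. Viability was read by CellTiter-Glo luminescence. Media-only wells were set as complete cell-killing and DMSO as no toxicity.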
DT40 TDP1 CPT = growth inhibition of DT40 Tdp1-/-;hTDP1 cells with camptothecin (screen for TDP1 inhibitors) | chicken DT40 Tdp1-/-;hTDP1 cells + 20 nM CPT, ATP luminescence, 48 h | Potency, µM (series often up to 46.2 µM), without a hit: at the top dose activity change, negative = growth inhibition, actives largely listed as inhibitors | 420,000 compounds, 12% hits | AID 686979; note: % is set by controls: 0 for no effect and ±100 for the full control effect; nearly all actives have a fitted effect of over 55% in size
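Chicken DT40 Tdp1-/- cells stably complemented with human TDP1 were seeded at 400 cells/well in medium containing 20 nM camptothecin, exposed to pin-transferred compounds, and grown at 37 °C for at least 48 hr. Viability was read as ATP luminescence.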
TDP1 cell noCPT = qHTS for Inhibitors of human tyrosyl-DNA phosphodiesterase 1 (TDP1): qHTS in cells in absence of CPT; 420,000 compounds, 15% hits; DT40 Tdp1-/- hTDP1 cells, no CPT, ATP luminescence, 48 h; Potency, µM (highest dose often 46.2 µM), for inactives: at the top dose activity change, negative = growth inhibition, usual class: inhibitors; note: % is set by controls: 0 for no effect and ±100 for the full control effect; nearly all actives have a fitted effect of over 55% in size
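Chicken DT40 Tdp1-/- cells stably complemented with human TDP1 were seeded at 400 cells/well with DMSO in place of 20 nM camptothecin. After compound pinning, cells grew at least 48 hr at 37 °C; viability read by CellTiter-Glo luminescence.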
Starred values were filed as active, the others as inactive; i = inactive; u = inconclusive; x = not tested or not shown. Calls come from the whole dose curve; as a rule, active = well fitted curve in the direction sought with a large enough effect; inconclusive = small, poorly fitted or top-dose-only effect, or another doubt; inactive = no such curve, though single readings can be large; an effect the other way counts as inactive or inconclusive. Potency is the fitted concentration of half-maximal effect.

SMILES | TGFb SMAD3 inh | ATXN2 expr inh | S2 tox | HepG2 tox | DT40 TDP1 CPT | TDP1 cell noCPT
Cc1c(NC(=O)/C(C#N)=C/c2cccs2)c(=O)n(-c2ccccc2)n1C | 14% | x | i | -6% | -4% | -1%
CC(C)(C)OC(=O)N1CCC(NC(=O)c2ncn(Cc3ccccc3)c2C(=O)NC2CCN(C(=O)OC(C)(C)C)CC2)CC1 | u | u | u | -25% | 23µM* | u
COc1ccc([C@@H]2[C@@H]3C(=O)N(C(C)(C)C)C(=O)[C@@H]3[C@]3(Cc4ccccc4)C(=O)N(c4ccc(Br)cc4)C(=O)N23)cc1 | -20% | 0% | i | 1% | 23µM* | 23µM*
FC(F)(F)c1ccc(Oc2ccc3cc(Br)ccc3c2)nc1 | -12% | 6% | i | -18% | -6% | -4%
CCCCNc1c(-c2ccc(OC)c(SC(C)CC)c2)nc2cnccn12 (centres undefined) | u | u | x | -77% | u | 26µM*
COc1cc2cc[n+](Cc3ccc([N+](=O)[O-])cc3)cc2cc1OC | -7% | -12% | i | -2% | 18µM* | u
O=C(C[n+]1cccc(Br)c1)c1cccs1 | 3% | -3% | i | 6% | -6% | 24%
CC(Nc1ccccc1N1CCCCC1)C(=O)N1CCc2ccccc21 (centres undefined) | -8% | -20% | i | 22% | u | 16µM*
O=C(Nc1ccc(F)c(Cl)c1)c1cc(C2CCCCN2C(=O)c2cccs2)on1 (centres undefined) | u | 0% | i | -15% | 16µM* | 7.3µM*
CCC1Nc2ncnc(N3CCOCC3)c2N(Cc2ccc(Cl)cc2)C1=O (centres undefined) | 7% | 9% | i | 3% | -7% | -4%
CC(C)(C)c1nnc2cccc(Cl)n12 | -2% | x | u | 0% | -6% | 3%
O=C(N/N=C/c1ccccc1O)c1cccc(C(F)(F)F)c1 | u | 3.2µM* | u | -52% | 5.2µM* | 3.3µM*
NC(=O)C1CCN(c2nc(-c3cccc(Cl)c3)cs2)CC1 | u | 4% | i | 6.3µM* | x | x
O=C(N/N=C/c1ccc2c(c1)OCO2)c1ccc(NC(=O)c2ccccc2Cl)cc1 | -16% | 0% | i | -37% | -27% | u
CN(C)c1ccc(C(CNC(=O)c2ccccc2F)N2CCc3ccccc32)cc1 (centres undefined) | u | x | x | -27% | 10µM* | u
O=C(NCCc1c[nH]c2ccccc12)C1CCC(=O)N(CCc2cccc(F)c2)C1 (centres undefined) | 8% | -2% | i | -6% | u | 8.2µM*
CC1=NN(c2ccccc2)C(=O)/C1=C\c1cc(C)n(-c2ccccc2)c1C | 12% | 21% | i | -4% | u | 23µM*
O=C(NCCC1CCCCN1S(=O)(=O)c1ccccc1)C(=O)NCc1cccnc1 (centres undefined) | -5% | -4% | i | -1% | 6% | 5%
Cn1c2c(c(=O)[nH]c1=O)C(c1cccc(O)c1)C1=C(N2)c2ccccc2C1=O (centres undefined) | 8% | u | u | -23% | 7.3µM* | 8.2µM*
Cc1ccc(-n2c(=O)c3oc4ccccc4c3n(Cc3ccccc3)c2=O)cc1C | -4% | -6% | i | -17% | 21µM* | 13µM*
Cc1ccccc1C(=O)NC(C(=O)Nc1nc2c(s1)CCCC2)C(C)C (centres undefined) | -25% | 2% | i | -21% | 26µM* | 26µM*
Cc1[nH]n(-c2ccccc2)c(=O)c1C(C[N+](=O)[O-])c1ccc(F)cc1 (centres undefined) | 0% | 15% | i | -13% | 7.3µM* | 12µM*
O=C(NCc1ccncc1)C1CCCN(S(=O)(=O)c2cc(Cl)ccc2Cl)C1 (centres undefined) | -21% | -18% | i | 0% | u | 16µM*
Cc1ccccc1CN1CCN(C(=O)c2ccc(S(=O)(=O)NCc3ccco3)cc2)CC1 | -24% | x | x | -18% | u | u
CC1CCN(CC2C(=O)O[C@@H]3C[C@@]4(C)CCC[C@H](C)C4=C[C@H]23)CC(C)(C)C1 (some centres undefined) | 0% | u | u | -16% | u | 18µM*
SMILES | TGFb SMAD3 inh | ATXN2 expr inh | S2 tox | HepG2 tox | DT40 TDP1 CPT | TDP1 cell noCPT
Cc1ccc(N(O)C(=O)NCCCCNC(=O)N(O)c2ccc(C)cc2)cc1 | -28% | 23% | i | -13% | 13% | -26%
CCOC(=O)c1sc(NC(=O)CN2C(=O)NC3(CC(C)CC(C)(C)C3)C2=O)cc1C (centres undefined) | u | -31% | i | -47% | u | 18µM*
CCOC(=O)c1cnc(SC2CC(=O)N(c3cccc(OC)c3)C2=O)nc1N (centres undefined) | -5% | 0% | i | -1% | u | u
Cn1c(=O)c2cc(NC(=O)Cc3ccccc3F)ccc2n1-c1ccc(C(C)(C)C)cc1 | u | -12% | u | -19% | 23µM* | 16µM*
COc1ccc(Oc2nc3c(c(=O)n(Cc4ccc(Br)cc4)c(=O)n3C)n2C)cc1 | 9% | 7% | i | 5% | -3% | u
CCC1(C2CCN(Cc3c(C)[nH]c4ccccc34)CC2)NC(=O)N(Cc2ccc3c(c2)OCO3)C1=O (centres undefined) | x | x | i | x | 23µM* | 16µM*
COC(=O)[C@@]1(Cc2ccc(OC)cc2)[C@H]2c3cc(C(=O)N4CCCC4)n(CCO)c3C[C@H]2CN1C(=O)c1ccccc1 | u | 5% | i | -1% | 0% | -5%
O=C(O)c1ccccc1-c1ccccc1C(=O)Nc1ccc2c(c1)CCC2 | 13% | -16% | i | -64% | 10% | 16%
CCc1nc2ccccc2c(NC(=O)CN2CCC(C)CC2)c1C | 7% | -8% | i | -22% | 0% | u
O=C(OC1C[C@@H]2CC3C[C@H](C1)N2CC3=O)c1c[nH]c2ccccc12 (some centres undefined) | x | x | x | x | u | 21µM*
Cc1ccc(C2CC(c3ccccc3)=NN2c2ccc(S(N)(=O)=O)cc2)cc1 (centres undefined) | u | -34% | i | -85% | 29µM* | u
Oc1ccc(-c2nc3ccccc3nc2-c2ccccc2)cc1 | -1% | 12% | i | -25% | u | u
COc1cc(OC)c(NC(=O)Cn2cnc3c(nc4n3CCCCC4)c2=O)cc1Cl | -6% | 6% | i | -4% | -11% | -16%
